For 6 sequences, binding signal results are on record in paper PMC11574364.

Among the targets are VIGILIN(1-5) (Homo sapiens, UniProt Q00341); RBMX (Homo sapiens, UniProt P38159); IGF2BP3(1-2) (Homo sapiens, UniProt O00425); TNRC4(3) (Homo sapiens, UniProt Q5SZQ8); RED1(1)/ADARB1 (Homo sapiens, UniProt P78563); KHDRBS1 (Homo sapiens, UniProt Q07666); RBM3 (Homo sapiens, UniProt P98179).
Test in all cases: protein domain microarray probed with biotinylated miRNA; Domain array: 20 mM Tris-HCl pH 7.4, 200 mM KCl, 0.2 mM EDTA, 0.05% NP40, 2 ug/ul heparin, overnight 4 C. ORF array: PBS pH 7.0 with RNase inhibitor, 100 ng RNA; high values mean tight binding
Common to all, as to conditions: ssRNA

For another assay, the target named is T1, NFAT90(2)/ILF3 (Homo sapiens, UniProt Q12906).
T1 sequence: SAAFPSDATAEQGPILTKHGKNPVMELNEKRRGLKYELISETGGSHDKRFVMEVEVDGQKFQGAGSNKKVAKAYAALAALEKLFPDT

Another assay deals with T2, STAU2(1-2) (Homo sapiens, UniProt Q9NUL3).
T2 chain: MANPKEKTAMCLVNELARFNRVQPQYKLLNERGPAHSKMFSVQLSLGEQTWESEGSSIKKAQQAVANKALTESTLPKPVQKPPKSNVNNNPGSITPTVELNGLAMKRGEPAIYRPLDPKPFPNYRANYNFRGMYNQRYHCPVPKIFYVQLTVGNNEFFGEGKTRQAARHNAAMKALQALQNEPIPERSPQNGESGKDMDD

The next assay has as its target T3, RBM24 (Homo sapiens, UniProt Q9BX46).
T3 sequence: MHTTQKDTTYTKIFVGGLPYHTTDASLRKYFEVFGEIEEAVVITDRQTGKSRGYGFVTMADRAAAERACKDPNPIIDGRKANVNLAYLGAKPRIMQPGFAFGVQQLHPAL

A further assay has as its target T4, YTHDF2 (Homo sapiens, UniProt Q9Y5A9).
T4 sequence: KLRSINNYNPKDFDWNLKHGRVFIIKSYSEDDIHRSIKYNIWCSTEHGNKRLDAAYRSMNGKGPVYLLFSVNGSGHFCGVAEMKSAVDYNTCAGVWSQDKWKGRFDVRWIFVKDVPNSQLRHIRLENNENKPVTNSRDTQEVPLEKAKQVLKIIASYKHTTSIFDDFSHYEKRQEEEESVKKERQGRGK

For the next assay, the target named is T5, RBM44 (Homo sapiens, UniProt Q6ZP01).
T5 sequence: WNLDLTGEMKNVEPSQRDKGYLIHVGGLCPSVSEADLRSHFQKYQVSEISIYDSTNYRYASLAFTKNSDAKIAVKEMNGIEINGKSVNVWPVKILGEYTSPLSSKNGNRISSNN

In another assay the target is T6, RBM7 (Homo sapiens, UniProt Q9Y580).
T6 sequence: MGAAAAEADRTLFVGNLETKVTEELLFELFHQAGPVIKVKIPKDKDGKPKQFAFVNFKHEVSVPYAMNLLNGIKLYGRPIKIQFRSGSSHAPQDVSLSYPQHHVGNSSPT

Another assay addresses T7, RBM12B(4) (Homo sapiens, UniProt Q8IXT5).
T7 sequence: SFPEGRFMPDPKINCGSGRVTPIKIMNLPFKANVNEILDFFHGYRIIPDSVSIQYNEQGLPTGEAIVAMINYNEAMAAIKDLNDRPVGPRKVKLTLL

A further assay deals with T8, YTHDF3 (Homo sapiens, UniProt Q7Z739).
T8 sequence: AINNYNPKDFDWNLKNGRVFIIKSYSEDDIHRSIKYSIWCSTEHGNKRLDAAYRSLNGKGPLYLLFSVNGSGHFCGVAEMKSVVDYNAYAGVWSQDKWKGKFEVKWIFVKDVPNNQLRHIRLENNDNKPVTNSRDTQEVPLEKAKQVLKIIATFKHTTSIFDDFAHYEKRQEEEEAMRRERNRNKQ

In a further assay the target is T9, NOVA2(1-2) (Homo sapiens, UniProt Q9UNW9).
T9 sequence: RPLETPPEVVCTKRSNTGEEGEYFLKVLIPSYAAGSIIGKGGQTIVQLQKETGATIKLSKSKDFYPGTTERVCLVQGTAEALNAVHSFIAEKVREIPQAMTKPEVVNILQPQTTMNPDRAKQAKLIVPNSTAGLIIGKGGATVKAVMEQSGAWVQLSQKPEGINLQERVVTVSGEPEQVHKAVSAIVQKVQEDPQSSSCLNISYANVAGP

In the next assay the target is T10, SFRS4 (Homo sapiens, UniProt Q08170).
T10 sequence: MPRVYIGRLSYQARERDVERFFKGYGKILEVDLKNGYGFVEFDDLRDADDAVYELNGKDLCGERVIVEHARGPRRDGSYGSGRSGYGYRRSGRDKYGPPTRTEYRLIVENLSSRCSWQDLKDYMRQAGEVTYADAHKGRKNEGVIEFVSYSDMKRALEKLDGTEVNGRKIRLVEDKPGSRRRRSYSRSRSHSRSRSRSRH

A further assay addresses T11, DUS2L (Homo sapiens, UniProt Q9NX74).
T11 sequence: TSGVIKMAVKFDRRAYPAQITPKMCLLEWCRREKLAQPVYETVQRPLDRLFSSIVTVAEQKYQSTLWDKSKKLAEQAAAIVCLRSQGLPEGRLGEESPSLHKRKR

Another assay concerns the target T12, RNPC2 (Homo sapiens, UniProt Q14498).
T12 sequence: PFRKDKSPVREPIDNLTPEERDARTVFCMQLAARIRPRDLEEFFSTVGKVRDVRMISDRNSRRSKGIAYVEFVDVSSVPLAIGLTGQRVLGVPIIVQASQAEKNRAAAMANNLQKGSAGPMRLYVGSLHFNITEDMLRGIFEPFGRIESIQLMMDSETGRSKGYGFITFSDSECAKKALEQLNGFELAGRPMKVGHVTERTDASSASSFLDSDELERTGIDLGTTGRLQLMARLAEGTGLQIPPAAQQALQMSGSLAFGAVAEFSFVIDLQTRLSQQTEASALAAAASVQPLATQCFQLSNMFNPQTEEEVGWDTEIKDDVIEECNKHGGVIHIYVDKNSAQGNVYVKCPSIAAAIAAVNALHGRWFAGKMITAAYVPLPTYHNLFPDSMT

The target of the next assay is T13, SON (Homo sapiens, UniProt P18583).
T13 sequence: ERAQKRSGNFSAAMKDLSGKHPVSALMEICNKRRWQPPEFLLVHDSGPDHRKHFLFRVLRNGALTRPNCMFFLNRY

Chain of RBM3 (P98179 1-110): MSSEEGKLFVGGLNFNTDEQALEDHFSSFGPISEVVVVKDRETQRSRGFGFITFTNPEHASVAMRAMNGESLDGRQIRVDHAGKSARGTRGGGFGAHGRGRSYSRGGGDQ
Chain of IGF2BP3(1-2) (O00425 178-364): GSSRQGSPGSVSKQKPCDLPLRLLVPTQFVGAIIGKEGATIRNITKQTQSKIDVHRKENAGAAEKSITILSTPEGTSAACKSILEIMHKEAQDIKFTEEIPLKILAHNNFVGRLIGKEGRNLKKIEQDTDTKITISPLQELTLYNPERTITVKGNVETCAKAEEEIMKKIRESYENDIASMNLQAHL
Chain of RBMX (P38159 1-110): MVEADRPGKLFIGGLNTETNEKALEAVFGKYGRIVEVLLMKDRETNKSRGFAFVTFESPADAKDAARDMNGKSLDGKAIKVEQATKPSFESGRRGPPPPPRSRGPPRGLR
Chain of KHDRBS1 (Q07666 85-210): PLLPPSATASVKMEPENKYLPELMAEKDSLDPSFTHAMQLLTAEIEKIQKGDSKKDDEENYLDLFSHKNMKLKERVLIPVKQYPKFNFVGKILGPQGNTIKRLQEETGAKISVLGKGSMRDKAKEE
Chain of TNRC4(3) (Q5SZQ8 351-465): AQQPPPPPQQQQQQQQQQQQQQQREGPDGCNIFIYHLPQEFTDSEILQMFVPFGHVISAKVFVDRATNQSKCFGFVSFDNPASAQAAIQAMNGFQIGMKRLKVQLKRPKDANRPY
Chain of VIGILIN(1-5) (Q00341 138-534): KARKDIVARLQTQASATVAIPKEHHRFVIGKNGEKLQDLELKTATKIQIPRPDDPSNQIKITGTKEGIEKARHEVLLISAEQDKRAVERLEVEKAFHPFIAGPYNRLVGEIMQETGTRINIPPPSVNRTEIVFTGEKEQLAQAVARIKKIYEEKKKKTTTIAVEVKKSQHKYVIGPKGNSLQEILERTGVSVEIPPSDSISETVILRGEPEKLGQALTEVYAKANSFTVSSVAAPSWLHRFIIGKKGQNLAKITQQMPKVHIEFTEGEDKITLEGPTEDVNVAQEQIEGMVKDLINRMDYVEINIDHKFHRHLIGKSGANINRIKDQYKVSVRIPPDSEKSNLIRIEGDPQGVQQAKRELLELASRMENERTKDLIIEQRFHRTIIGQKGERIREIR

Regarding CAGUGCAAUGAUGAAAGGGCAU, the binding signal with VIGILIN(1-5) came to 156 ± 8.85 fluorescence intensity; with RBMX, 686 ± 37.1 fluorescence intensity; with NFAT90(2)/ILF3, 23 ± 0.905 fluorescence intensity; with IGF2BP3(1-2), 43.1 ± 3.58 fluorescence intensity; in the assay with STAU2(1-2), 39.2 ± 1.2 fluorescence intensity; with RBM24, 1450 ± 56.8 fluorescence intensity. In addition, the binding signal was found to be 85.6 ± 1 fluorescence intensity in the assay with TNRC4(3); 30.8 ± 0.523 fluorescence intensity with YTHDF2; 21.2 ± 0.735 fluorescence intensity in the assay with RBM44; 34 ± 2.81 fluorescence intensity with RBM7; 38.8 ± 4.95 fluorescence intensity with RBM12B(4); 67.57 ± 0.354 fluorescence intensity with RED1(1)/ADARB1. Also, the binding signal with KHDRBS1 came to 25.1 ± 9.81 fluorescence intensity; with RBM3, 1390 ± 40.6 fluorescence intensity; in the assay with YTHDF3, 52.8 ± 5.03 fluorescence intensity; in the assay with NOVA2(1-2), 71.4 ± 9.69 fluorescence intensity; with SFRS4, 236 ± 1.78 fluorescence intensity.
Take UAGCUUAUCAGACUGAUGUUGA: the binding signal stood at 20.4 ± 2.57 fluorescence intensity in the assay with VIGILIN(1-5); 71.4 ± 18 fluorescence intensity in the assay with RBMX; 20.4 ± 2.26 fluorescence intensity with STAU2(1-2); 1720 ± 109 fluorescence intensity with RBM24; 25 ± 0.665 fluorescence intensity with TNRC4(3); 409 ± 132 fluorescence intensity with RBM3.
Consider UGAGGUAGUAGGUUGUAUAGUU, for which the binding signal with VIGILIN(1-5) is 86.5 ± 26.5 fluorescence intensity; with RBMX, 216 ± 27.7 fluorescence intensity; with IGF2BP3(1-2) it was 21.2 ± 1.65 fluorescence intensity; with RBM24, 596 ± 24 fluorescence intensity; with TNRC4(3) it was 69.3 ± 14.8 fluorescence intensity; with RBM44, 20.7 ± 0.276 fluorescence intensity. In addition, the binding signal in the assay with RBM7 worked out at 22.1 ± 0.665 fluorescence intensity; in the assay with RED1(1)/ADARB1, 40.73 ± 0.318 fluorescence intensity; with KHDRBS1 it was 22.6 ± 1.88 fluorescence intensity; with RBM3, 669 ± 18.7 fluorescence intensity; in the assay with YTHDF3 it was 30 ± 0.891 fluorescence intensity; in the assay with SFRS4 it was 20.4 ± 3.62 fluorescence intensity.
UGAGGUAGUAGGUUGUAUGGUU: the binding signal with VIGILIN(1-5) came out at 454 ± 17.2 fluorescence intensity; with RBMX it was 571 ± 25 fluorescence intensity; with DUS2L, 47.2 ± 5.46 fluorescence intensity; in the assay with NFAT90(2)/ILF3, 27.3 ± 2.02 fluorescence intensity; with IGF2BP3(1-2), 34.3 ± 8.59 fluorescence intensity; with STAU2(1-2), 74.1 ± 4.8 fluorescence intensity. In addition, the binding signal came to 1340 ± 23.1 fluorescence intensity with RBM24; 333 ± 23.4 fluorescence intensity with TNRC4(3); 72.2 ± 12.5 fluorescence intensity with YTHDF2; 24.5 ± 2.6 fluorescence intensity with RBM44; 45.27 ± 0.0778 fluorescence intensity with RBM7; 43.3 ± 11.8 fluorescence intensity with RNPC2. Also, the binding signal with RBM12B(4) was found to be 62 ± 3.02 fluorescence intensity; in the assay with RED1(1)/ADARB1, 151 ± 4.54 fluorescence intensity; with SON, 23.9 ± 4.74 fluorescence intensity; with KHDRBS1, 25.6 ± 0.417 fluorescence intensity; in the assay with RBM3, 1642 ± 12.9 fluorescence intensity; in the assay with YTHDF3, 117 ± 1.29 fluorescence intensity. Also, the binding signal with NOVA2(1-2) was 26.8 ± 4.61 fluorescence intensity; in the assay with SFRS4, 206 ± 51.4 fluorescence intensity.
Take UGAGGUAGUAGGUUGUGUGGUU: the binding signal with VIGILIN(1-5) came to 622 ± 17.6 fluorescence intensity; with RBMX, 721 ± 26 fluorescence intensity; in the assay with DUS2L, 76.1 ± 2.55 fluorescence intensity; with NFAT90(2)/ILF3 it was 45.6 ± 4.09 fluorescence intensity; with IGF2BP3(1-2), 61.2 ± 7.31 fluorescence intensity; with STAU2(1-2), 148.7 ± 0.905 fluorescence intensity. The binding signal with RBM24 was determined as 1780 ± 28.1 fluorescence intensity; in the assay with TNRC4(3), 324 ± 34.8 fluorescence intensity; with YTHDF2, 90.3 ± 14.1 fluorescence intensity; with RBM7 it was 50.2 ± 0.997 fluorescence intensity; with RNPC2, 80.9 ± 8.52 fluorescence intensity; with RBM12B(4), 50.1 ± 2.09 fluorescence intensity. The binding signal came out at 230 ± 23.8 fluorescence intensity with RED1(1)/ADARB1; 24.3 ± 4.36 fluorescence intensity with SON; 28.3 ± 5.26 fluorescence intensity in the assay with KHDRBS1; 1550 ± 33.7 fluorescence intensity with RBM3; 129 ± 9.2 fluorescence intensity with YTHDF3; 40.2 ± 2.14 fluorescence intensity with NOVA2(1-2). For the same sequence, the binding signal with SFRS4 was determined as 339 ± 8.46 fluorescence intensity.
In the case of AGAGGUAGUAGGUUGCAUAGUU, the binding signal was determined as 173 ± 11.1 fluorescence intensity with VIGILIN(1-5); 963 ± 66.7 fluorescence intensity in the assay with RBMX; 25.82 ± 0.0919 fluorescence intensity with DUS2L; 21.9 ± 1.63 fluorescence intensity with NFAT90(2)/ILF3; 44.2 ± 2.91 fluorescence intensity with IGF2BP3(1-2); 53.6 ± 0.792 fluorescence intensity with STAU2(1-2). Moreover, the binding signal was found to be 1891 ± 18.8 fluorescence intensity in the assay with RBM24; 191 ± 21.4 fluorescence intensity with TNRC4(3); 38.4 ± 3.27 fluorescence intensity in the assay with YTHDF2; 36.3 ± 3 fluorescence intensity in the assay with RBM7; 27 ± 3 fluorescence intensity with RNPC2; 23.2 ± 2.64 fluorescence intensity with RBM12B(4). For the same sequence, the binding signal in the assay with RED1(1)/ADARB1 was found to be 152 ± 6.66 fluorescence intensity; in the assay with SON it was 20.1 ± 1.45 fluorescence intensity; in the assay with KHDRBS1, 21.6 ± 3.36 fluorescence intensity; with RBM3 it was 2295 ± 10 fluorescence intensity; with YTHDF3 it was 60.7 ± 7.12 fluorescence intensity; with NOVA2(1-2), 151 ± 5.8 fluorescence intensity. Moreover, in the assay with SFRS4, the binding signal came to 238 ± 11.7 fluorescence intensity.
